Data taken from ChEMBL document CHEMBL1961873, “Compounds: GSK PKIS; Assays: Nanosyn kinase panel” (2012).

How the values were obtained:
[1] = target: Sphingosine kinase 1 (Homo sapiens) (UniProt Q9NYA1); settings: at 1 µM;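 further: mean SPHK1 inhibition value reported from the GSK PKIS kinase panel screen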
[2] = target: T1, Sphingosine kinase 2 (Homo sapiens) (UniProt Q9NRA0); settings: at 0.1 µM
T1 sequence (whole entry): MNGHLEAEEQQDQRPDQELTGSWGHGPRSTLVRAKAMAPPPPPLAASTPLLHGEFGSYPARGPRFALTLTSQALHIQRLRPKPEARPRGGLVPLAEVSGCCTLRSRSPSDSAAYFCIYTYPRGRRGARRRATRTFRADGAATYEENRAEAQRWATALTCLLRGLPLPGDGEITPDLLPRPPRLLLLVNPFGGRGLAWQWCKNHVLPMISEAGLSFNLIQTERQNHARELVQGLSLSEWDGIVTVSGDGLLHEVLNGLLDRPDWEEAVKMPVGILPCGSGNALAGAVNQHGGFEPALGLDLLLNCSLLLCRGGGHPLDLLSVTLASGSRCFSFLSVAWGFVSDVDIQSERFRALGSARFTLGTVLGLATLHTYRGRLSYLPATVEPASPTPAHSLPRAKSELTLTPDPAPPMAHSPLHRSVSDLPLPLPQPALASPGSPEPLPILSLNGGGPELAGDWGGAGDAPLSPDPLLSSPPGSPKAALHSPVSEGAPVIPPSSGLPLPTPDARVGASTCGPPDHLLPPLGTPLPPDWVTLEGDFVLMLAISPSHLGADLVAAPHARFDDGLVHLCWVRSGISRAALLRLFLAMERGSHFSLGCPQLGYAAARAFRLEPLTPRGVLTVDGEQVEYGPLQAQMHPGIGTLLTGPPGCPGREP

[3] = target: T1, Sphingosine kinase 2 (Homo sapiens); settings: at 1 µM
[4] = target: Casein kinase II subunit alpha (Homo sapiens) (UniProt P68400); settings: at 0.1 µM
[5] = target: Casein kinase II subunit alpha (Homo sapiens) (UniProt P68400); settings: at 1 µM
[6] = target: T2, Inhibitor of nuclear factor kappa-B kinase subunit alpha (Homo sapiens) (UniProt O15111); settings: at 0.1 µM
T2 sequence (whole entry): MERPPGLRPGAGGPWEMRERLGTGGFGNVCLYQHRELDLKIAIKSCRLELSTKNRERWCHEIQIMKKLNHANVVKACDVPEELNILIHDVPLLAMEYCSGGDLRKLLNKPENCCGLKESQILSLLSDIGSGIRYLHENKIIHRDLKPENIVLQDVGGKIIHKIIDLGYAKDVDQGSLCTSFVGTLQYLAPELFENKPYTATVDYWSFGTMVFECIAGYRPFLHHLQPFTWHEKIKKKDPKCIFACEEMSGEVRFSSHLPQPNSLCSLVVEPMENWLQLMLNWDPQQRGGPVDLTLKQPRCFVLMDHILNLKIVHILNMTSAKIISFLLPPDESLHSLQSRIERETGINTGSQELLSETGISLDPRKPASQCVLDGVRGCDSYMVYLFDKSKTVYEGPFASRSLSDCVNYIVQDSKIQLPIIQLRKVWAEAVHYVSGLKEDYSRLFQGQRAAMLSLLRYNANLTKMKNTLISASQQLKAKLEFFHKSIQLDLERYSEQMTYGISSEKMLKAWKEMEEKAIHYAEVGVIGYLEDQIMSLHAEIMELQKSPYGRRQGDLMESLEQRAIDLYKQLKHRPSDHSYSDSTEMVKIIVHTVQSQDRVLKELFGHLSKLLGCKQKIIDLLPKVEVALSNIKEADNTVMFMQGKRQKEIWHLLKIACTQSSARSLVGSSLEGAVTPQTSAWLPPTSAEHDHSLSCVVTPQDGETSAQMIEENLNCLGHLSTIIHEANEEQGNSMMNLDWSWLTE

[7] = target: T2, Inhibitor of nuclear factor kappa-B kinase subunit alpha (Homo sapiens); settings: at 1 µM
[8] = target: T3, Inhibitor of nuclear factor kappa-B kinase subunit beta (Homo sapiens) (UniProt O14920); settings: at 0.1 µM
T3 sequence (whole entry): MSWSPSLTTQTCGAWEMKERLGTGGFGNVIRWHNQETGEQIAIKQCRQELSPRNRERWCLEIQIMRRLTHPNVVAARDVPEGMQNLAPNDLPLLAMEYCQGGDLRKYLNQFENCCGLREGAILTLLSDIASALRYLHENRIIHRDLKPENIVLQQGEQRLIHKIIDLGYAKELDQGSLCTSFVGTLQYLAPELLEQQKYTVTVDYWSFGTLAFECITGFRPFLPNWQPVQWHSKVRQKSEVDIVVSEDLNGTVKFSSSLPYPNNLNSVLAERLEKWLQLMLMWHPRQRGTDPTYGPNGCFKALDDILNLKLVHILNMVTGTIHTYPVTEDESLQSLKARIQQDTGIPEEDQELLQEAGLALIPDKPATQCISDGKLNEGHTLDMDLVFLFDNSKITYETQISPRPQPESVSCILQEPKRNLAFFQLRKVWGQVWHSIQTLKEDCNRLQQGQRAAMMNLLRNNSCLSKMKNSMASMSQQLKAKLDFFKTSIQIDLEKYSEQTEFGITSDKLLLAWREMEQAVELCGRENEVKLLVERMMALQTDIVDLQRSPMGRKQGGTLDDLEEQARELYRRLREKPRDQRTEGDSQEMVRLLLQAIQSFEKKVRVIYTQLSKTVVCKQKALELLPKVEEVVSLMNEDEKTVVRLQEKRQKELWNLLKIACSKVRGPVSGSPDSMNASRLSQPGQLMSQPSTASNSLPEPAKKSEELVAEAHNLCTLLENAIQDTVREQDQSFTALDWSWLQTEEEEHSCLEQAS

[9] = target: T3, Inhibitor of nuclear factor kappa-B kinase subunit beta (Homo sapiens); settings: at 1 µM
[10] = target: T4, Inhibitor of nuclear factor kappa-B kinase subunit epsilon (Homo sapiens) (UniProt Q14164); settings: at 0.1 µM
T4 sequence (whole entry): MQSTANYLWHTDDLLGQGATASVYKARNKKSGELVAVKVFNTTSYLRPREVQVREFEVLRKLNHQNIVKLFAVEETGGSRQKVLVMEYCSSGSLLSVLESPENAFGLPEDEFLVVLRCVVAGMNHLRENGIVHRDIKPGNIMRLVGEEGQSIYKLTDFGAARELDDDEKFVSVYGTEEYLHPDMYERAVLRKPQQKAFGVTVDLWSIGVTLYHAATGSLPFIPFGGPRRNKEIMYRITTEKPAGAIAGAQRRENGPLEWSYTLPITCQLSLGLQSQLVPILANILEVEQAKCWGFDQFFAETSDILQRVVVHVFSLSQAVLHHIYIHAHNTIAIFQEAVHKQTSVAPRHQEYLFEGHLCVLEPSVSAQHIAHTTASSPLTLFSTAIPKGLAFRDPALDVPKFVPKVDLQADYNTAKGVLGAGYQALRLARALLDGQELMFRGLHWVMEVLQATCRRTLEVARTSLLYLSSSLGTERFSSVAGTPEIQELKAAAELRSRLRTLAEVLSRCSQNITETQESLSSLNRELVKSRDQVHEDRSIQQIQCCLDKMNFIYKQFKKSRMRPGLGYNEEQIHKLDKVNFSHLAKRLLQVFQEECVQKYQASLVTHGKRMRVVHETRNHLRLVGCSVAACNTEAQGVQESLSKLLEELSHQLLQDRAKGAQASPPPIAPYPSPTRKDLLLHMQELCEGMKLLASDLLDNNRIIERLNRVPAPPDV

[11] = target: T4, Inhibitor of nuclear factor kappa-B kinase subunit epsilon (Homo sapiens); settings: at 1 µM
[12] = target: T5, Serine/threonine-protein kinase Nek1 (Homo sapiens) (UniProt Q96PY6); settings: at 0.1 µM
T5 sequence (whole entry): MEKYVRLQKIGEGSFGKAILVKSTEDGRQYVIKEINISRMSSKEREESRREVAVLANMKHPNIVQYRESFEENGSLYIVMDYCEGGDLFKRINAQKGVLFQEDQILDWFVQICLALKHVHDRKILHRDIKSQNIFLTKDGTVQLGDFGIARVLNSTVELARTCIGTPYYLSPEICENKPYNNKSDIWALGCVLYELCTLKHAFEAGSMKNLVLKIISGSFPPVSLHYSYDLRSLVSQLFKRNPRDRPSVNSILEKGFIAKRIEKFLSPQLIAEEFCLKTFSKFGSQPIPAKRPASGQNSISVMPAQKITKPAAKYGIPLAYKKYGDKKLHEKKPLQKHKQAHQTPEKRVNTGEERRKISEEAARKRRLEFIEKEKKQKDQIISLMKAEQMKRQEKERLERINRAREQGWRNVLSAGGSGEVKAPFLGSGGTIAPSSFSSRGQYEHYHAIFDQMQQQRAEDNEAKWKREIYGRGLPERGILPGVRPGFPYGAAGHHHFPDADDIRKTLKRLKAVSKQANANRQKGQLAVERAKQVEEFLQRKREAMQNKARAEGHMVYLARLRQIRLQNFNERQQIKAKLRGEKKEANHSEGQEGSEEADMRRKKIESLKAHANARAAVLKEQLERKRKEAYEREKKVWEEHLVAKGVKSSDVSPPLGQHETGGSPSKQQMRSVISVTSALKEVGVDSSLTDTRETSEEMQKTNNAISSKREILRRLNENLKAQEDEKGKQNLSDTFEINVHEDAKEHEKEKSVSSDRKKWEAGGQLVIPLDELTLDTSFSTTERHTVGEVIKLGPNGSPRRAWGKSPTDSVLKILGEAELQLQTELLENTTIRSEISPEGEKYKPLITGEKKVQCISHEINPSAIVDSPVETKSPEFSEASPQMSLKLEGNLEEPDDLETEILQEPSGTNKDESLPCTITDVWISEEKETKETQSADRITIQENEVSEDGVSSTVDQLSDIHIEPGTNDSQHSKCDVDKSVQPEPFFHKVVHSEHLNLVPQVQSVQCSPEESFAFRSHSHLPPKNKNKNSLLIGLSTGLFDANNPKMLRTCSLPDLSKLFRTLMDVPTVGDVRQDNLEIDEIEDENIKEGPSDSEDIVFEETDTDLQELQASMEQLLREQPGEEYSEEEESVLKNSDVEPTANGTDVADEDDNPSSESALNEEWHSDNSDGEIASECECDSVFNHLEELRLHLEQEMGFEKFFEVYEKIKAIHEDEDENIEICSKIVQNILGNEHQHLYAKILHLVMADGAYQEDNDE

[13] = target: T5, Serine/threonine-protein kinase Nek1 (Homo sapiens); settings: at 1 µM
[14] = target: T6, Serine/threonine-protein kinase Nek2 (Homo sapiens) (UniProt P51955); settings: at 0.1 µM
T6 sequence (whole entry): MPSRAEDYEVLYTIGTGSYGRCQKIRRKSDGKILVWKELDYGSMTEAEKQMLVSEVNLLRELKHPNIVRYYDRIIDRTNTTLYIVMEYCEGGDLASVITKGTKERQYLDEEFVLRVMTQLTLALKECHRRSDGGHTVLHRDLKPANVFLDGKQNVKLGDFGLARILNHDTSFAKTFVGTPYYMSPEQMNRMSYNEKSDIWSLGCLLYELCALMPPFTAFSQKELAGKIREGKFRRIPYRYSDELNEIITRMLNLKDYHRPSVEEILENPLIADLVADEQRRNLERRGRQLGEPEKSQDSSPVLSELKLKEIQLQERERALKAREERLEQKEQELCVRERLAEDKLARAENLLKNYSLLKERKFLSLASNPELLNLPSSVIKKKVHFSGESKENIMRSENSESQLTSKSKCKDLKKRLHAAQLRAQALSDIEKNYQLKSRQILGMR

[15] = target: T6, Serine/threonine-protein kinase Nek2 (Homo sapiens); settings: at 1 µM
[16] = target: Serine/threonine-protein kinase Nek6 (Homo sapiens) (UniProt Q9HC98); settings: at 0.1 µM
[17] = target: Serine/threonine-protein kinase Nek6 (Homo sapiens) (UniProt Q9HC98); settings: at 1 µM
[18] = target: Serine/threonine-protein kinase Nek7 (Homo sapiens) (UniProt Q8TDX7); settings: at 0.1 µM
[19] = target: Serine/threonine-protein kinase Nek7 (Homo sapiens) (UniProt Q8TDX7); settings: at 1 µM
[20] = target: T7, Serine/threonine-protein kinase Nek9 (Homo sapiens) (UniProt Q8TD19); settings: at 0.1 µM;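 further: reported value is the mean percent inhibition of NEK9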
T7 sequence (whole entry): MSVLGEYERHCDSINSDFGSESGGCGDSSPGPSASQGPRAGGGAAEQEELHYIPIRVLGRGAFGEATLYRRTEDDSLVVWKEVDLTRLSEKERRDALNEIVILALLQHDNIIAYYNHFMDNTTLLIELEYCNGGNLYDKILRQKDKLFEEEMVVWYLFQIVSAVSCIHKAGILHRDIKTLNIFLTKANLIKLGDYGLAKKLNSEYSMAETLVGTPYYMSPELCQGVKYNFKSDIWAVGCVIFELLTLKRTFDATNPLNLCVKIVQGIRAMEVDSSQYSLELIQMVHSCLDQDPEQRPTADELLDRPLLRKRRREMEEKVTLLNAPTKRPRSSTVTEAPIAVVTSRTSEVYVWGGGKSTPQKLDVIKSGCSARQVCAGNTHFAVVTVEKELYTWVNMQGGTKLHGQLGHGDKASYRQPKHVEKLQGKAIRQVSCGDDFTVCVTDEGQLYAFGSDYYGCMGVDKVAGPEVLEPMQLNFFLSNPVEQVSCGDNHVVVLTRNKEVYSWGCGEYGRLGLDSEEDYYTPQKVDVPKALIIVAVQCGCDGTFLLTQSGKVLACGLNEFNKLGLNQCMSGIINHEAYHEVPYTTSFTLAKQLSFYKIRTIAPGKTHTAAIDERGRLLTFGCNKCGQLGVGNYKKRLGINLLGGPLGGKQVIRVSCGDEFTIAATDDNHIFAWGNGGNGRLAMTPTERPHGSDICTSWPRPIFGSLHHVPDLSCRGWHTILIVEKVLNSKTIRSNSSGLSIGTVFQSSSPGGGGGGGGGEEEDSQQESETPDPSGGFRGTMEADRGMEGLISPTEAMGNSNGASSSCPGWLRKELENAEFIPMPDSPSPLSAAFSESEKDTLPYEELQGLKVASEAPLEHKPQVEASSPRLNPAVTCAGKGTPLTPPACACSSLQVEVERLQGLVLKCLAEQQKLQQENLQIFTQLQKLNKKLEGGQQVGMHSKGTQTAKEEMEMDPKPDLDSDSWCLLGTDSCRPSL

Chain of Casein kinase II subunit alpha (Homo sapiens) (P68400 whole entry, looked up): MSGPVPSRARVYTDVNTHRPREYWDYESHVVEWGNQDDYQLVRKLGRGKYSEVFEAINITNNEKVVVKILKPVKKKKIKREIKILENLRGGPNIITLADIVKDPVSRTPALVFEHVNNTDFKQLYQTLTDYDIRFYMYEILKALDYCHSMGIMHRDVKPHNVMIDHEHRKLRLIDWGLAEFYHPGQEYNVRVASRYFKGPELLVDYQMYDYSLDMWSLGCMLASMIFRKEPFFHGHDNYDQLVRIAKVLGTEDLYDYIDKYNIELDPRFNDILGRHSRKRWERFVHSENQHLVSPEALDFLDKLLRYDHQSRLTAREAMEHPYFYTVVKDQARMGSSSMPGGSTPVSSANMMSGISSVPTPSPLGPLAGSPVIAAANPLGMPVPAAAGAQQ
Chain of Serine/threonine-protein kinase Nek6 (Homo sapiens) (Q9HC98 whole entry): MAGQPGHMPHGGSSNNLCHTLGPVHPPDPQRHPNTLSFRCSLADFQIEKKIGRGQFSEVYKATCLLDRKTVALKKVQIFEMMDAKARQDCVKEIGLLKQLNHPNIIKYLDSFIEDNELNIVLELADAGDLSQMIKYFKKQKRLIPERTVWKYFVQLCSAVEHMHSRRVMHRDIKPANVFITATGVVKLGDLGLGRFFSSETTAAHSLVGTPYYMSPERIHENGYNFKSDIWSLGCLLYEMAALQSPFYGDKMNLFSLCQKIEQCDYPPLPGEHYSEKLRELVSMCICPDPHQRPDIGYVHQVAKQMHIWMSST
Chain of Serine/threonine-protein kinase Nek7 (Homo sapiens) (Q8TDX7 whole entry, looked up): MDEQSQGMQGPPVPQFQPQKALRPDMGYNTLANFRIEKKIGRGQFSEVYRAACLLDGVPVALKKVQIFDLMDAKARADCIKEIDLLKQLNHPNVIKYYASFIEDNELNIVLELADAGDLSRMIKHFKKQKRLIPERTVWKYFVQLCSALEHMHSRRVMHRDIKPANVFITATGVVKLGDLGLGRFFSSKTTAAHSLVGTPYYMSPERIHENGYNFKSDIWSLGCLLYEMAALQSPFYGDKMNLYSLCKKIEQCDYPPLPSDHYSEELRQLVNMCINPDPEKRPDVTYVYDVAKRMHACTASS
Chain of Sphingosine kinase 1 (Homo sapiens) (Q9NYA1 whole entry): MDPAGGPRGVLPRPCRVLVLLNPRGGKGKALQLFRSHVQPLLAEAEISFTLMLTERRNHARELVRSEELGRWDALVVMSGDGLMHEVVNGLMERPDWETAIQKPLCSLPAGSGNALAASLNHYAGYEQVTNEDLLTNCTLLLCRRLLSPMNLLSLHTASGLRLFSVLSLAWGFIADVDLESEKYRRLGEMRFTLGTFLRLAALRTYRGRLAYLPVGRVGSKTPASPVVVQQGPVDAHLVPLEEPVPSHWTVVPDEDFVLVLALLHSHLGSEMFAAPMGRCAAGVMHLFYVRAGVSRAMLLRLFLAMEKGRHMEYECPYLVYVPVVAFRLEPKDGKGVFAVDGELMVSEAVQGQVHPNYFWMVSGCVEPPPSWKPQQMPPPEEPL

Compound CC1=C(C(=O)Nc2ccc3[nH]ncc3c2)C(c2ccc3ccccc3c2)CC(=O)N1 (stereo not given) has an inhibition [1] of 0%, an inhibition [2] of 0.52% and an inhibition [3] of 0.65%. It also gave an inhibition [4] of 3.48%, an inhibition [5] of 6.51% and an inhibition [6] of -1.96%. It also gave an inhibition [7] of 1.55%, an inhibition [8] of 1.45% and an inhibition [9] of 0.58%. It also gave an inhibition [10] of 3.14%, an inhibition [11] of 3.81% and an inhibition [12] of 1.66%. It also gave an inhibition [13] of 2.46%, an inhibition [14] of 2.88% and an inhibition [15] of 2.9%. It also gave an inhibition [16] of -0.05%, an inhibition [17] of 2.48% and an inhibition [18] of 0.42%. It also gave an inhibition [19] of 1.79% and an inhibition [20] of 3.14%.
